Holding throughout (experiment): DAPPL (digital affinity profiling via proximity ligation, sequencing); 10 mM Tris-HCl pH 7.5, 50 mM NaCl, 1 mM DTT, 4% glycerol, room temperature, 30 min; GST-TFs on glutathione beads, 16-mer random dsDNA library, 0.1% formaldehyde crosslink after washing; high values mean tight binding
One test addresses T1, FLI1 (Homo sapiens, UniProt Q01543 1-452).
T1 sequence: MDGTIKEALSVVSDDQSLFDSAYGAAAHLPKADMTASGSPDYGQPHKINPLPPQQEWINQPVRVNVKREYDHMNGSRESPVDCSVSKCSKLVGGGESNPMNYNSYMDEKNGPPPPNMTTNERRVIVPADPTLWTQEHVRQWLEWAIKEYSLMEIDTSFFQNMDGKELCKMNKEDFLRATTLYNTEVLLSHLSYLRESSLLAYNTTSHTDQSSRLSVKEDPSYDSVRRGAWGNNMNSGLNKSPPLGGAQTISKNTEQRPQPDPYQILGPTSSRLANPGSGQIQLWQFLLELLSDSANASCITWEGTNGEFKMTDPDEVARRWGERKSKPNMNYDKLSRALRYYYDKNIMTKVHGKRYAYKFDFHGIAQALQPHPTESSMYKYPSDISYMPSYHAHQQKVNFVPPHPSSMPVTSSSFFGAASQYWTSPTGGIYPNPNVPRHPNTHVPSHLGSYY
As to conditions: protein: recombinant; tags: N-terminal GST; dsDNA, one strand shown. The essentials:
(§1)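 Sequencing on an Illumina NextSeq500 followed washing, crosslinking with 0.1% formaldehyde, proximity ligation (BsaI/T4 ligase, 1 h, 37 °C) and PCR amplification of pools that had been incubated for 30 min at room temperature with 200 nmole of a random double-stranded 16-mer DNA library in Tris/NaCl/DTT/glycerol buffer. Each pool held DNA-barcoded human transcription factors, expressed in yeast as GST fusions and captured on glutathione beads, plus a tag-only sample. Binding signal is a hexamer's read frequency for a factor divided by its frequency in the tag-only sample.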

The next test has as its target T2, ELK1 (Homo sapiens, UniProt P19419 1-428).
T2 sequence: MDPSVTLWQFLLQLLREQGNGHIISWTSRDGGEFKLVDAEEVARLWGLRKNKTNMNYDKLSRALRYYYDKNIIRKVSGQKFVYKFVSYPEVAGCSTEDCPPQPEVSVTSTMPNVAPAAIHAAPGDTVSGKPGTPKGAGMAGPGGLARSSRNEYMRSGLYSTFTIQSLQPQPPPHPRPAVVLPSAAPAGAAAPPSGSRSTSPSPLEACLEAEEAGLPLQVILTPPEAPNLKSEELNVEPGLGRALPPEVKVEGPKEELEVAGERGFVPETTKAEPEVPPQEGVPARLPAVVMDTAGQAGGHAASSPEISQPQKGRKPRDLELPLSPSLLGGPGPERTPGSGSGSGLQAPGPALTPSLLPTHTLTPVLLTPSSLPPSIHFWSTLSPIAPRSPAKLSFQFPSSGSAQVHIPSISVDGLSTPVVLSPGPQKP
Conditions: protein: recombinant; tags: N-terminal GST; dsDNA, one strand shown. The method, boiled down: as §1

The target of a further test is T3, GABPA (Homo sapiens, UniProt Q06546 1-454).
T3 sequence: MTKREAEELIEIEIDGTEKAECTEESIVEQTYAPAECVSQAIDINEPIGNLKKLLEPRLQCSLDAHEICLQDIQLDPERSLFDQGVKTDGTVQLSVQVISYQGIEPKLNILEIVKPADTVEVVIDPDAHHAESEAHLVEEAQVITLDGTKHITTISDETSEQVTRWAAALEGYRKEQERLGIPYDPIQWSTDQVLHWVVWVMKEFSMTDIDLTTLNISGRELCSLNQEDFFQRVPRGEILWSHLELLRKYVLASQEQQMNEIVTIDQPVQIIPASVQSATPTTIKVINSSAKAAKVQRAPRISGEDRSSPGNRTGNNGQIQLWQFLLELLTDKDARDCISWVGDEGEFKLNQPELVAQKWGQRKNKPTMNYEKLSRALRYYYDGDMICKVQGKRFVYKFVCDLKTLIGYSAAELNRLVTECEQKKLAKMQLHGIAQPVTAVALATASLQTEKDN
As to conditions: protein: recombinant; tags: N-terminal GST; dsDNA, one strand shown. The essentials:
as §1

The next test addresses T4, ERG (Homo sapiens, UniProt P11308 1-479).
T4 sequence: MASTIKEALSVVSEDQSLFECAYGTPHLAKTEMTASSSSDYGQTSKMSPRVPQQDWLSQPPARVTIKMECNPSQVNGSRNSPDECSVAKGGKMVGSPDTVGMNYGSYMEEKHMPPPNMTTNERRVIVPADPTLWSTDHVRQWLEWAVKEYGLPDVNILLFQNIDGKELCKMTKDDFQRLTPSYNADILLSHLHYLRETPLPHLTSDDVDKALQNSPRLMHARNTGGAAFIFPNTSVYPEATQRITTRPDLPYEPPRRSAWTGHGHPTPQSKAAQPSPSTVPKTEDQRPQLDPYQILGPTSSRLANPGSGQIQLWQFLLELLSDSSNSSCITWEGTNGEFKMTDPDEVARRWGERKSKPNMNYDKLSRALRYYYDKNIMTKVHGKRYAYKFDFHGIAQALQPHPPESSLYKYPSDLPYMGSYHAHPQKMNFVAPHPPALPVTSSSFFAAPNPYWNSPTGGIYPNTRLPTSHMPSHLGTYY
As to conditions: protein: recombinant; tags: N-terminal GST; dsDNA, one strand shown. The method, boiled down:
as §1

Another test addresses ELF1 (Homo sapiens, UniProt P32519 1-619). As to conditions: protein: recombinant; tags: N-terminal GST; dsDNA, one strand shown. The essentials:
as §1

For a further test, the target named is SPI1 (Homo sapiens, UniProt P17947 1-270). Conditions: protein: recombinant; tags: N-terminal GST; dsDNA, one strand shown. The method, boiled down: as §1
A further test deals with SPIB (Homo sapiens, UniProt Q01892 1-262). Conditions: protein: recombinant; tags: N-terminal GST; dsDNA, one strand shown. The essentials: as §1
In a further test the target is T5, ELK3 (Homo sapiens, UniProt P41970 1-407).
T5 sequence: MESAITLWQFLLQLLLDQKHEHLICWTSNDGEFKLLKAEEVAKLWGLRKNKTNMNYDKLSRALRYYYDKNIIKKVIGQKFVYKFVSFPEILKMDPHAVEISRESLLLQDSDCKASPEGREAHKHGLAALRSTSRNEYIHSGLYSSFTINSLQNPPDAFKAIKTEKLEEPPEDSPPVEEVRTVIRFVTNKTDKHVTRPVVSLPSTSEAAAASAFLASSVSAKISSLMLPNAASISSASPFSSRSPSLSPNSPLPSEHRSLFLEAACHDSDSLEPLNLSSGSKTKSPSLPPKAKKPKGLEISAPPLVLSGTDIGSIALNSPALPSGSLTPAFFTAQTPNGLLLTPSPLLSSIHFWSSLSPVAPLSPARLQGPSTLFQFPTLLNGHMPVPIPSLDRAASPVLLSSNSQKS
As to conditions: protein: recombinant; tags: N-terminal GST; dsDNA, one strand shown. The method, boiled down:
as §1

The next test concerns the target T6, FEV (Homo sapiens, UniProt Q99581 1-238).
T6 sequence: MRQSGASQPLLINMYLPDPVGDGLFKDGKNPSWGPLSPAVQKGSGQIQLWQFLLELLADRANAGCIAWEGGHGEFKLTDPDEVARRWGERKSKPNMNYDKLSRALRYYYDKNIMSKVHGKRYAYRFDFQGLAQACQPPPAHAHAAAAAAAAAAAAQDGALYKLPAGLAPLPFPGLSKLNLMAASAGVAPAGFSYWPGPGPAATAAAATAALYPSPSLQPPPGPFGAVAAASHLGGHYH
As to conditions: protein: recombinant; tags: N-terminal GST; dsDNA, one strand shown. The method, boiled down:
as §1

A further test has as its target ETV5 (Homo sapiens, UniProt P41161 1-510). Conditions: protein: recombinant; tags: N-terminal GST; dsDNA, one strand shown. The method, boiled down:
as §1

The target in the next test is HSF1 (Homo sapiens, UniProt Q00613 1-529). Conditions: protein: recombinant; tags: N-terminal GST; chain copies: 3; dsDNA, one strand shown. The essentials: as §1
The next test addresses T7, SPIC (Homo sapiens, UniProt Q8N5J4 1-248).
T7 sequence: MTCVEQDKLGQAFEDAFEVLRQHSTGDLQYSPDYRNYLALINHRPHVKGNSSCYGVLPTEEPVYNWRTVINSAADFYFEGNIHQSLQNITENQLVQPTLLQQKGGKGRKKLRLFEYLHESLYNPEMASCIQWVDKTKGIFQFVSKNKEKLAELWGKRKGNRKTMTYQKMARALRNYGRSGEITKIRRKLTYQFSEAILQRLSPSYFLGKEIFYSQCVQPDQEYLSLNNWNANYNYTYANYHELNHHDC
As to conditions: protein: recombinant; tags: N-terminal GST; dsDNA, one strand shown. The method, boiled down:
as §1

A further test has as its target ELF4 (Homo sapiens, UniProt Q99607 1-663). Conditions: protein: recombinant; tags: N-terminal GST; dsDNA, one strand shown. The method, boiled down: as §1
In the next test the target is T8, ELK4 (Homo sapiens, UniProt P28324-2 1-405).
T8 sequence: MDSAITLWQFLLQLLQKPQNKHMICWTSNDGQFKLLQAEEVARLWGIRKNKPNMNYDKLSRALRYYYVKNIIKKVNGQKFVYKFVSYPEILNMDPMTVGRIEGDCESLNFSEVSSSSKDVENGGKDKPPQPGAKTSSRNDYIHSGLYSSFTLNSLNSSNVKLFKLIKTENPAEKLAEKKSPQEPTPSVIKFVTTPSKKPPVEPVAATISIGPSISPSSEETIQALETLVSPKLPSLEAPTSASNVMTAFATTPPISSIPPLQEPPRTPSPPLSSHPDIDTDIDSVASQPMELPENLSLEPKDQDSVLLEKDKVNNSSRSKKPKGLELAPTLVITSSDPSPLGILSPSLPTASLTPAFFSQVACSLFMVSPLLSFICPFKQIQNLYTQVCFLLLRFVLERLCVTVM
Conditions: protein: recombinant; tags: N-terminal GST; dsDNA, one strand shown. The method, boiled down:
as §1

Another test deals with T9, ETV2 (Homo sapiens, UniProt O00321 1-342).
T9 sequence: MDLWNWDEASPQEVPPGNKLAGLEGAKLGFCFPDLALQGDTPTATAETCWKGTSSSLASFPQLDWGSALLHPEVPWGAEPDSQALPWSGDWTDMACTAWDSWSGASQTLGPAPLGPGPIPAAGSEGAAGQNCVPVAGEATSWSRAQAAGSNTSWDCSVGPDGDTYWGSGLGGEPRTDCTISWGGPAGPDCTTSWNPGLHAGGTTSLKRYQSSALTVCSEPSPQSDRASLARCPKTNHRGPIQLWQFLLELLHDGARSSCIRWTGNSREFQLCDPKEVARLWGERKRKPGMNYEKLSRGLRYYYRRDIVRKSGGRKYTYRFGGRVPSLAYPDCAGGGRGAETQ
Conditions: protein: recombinant; tags: N-terminal GST; dsDNA, one strand shown. The essentials: as §1

A further test deals with T10, ELF3 (Homo sapiens, UniProt P78545 1-371).
T10 sequence: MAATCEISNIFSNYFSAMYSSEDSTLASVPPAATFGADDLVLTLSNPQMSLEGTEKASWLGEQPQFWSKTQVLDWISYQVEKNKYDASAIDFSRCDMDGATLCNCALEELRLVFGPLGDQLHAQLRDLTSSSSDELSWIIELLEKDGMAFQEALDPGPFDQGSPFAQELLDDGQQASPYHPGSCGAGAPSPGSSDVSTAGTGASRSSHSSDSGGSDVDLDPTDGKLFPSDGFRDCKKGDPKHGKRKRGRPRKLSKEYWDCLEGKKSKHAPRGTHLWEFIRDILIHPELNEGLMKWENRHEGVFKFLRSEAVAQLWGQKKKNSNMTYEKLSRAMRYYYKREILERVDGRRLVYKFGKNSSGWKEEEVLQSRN
As to conditions: protein: recombinant; tags: N-terminal GST; dsDNA, one strand shown. The essentials: as §1

The target of the next test is ETV1 (Homo sapiens, UniProt P50549 1-477). Conditions: protein: recombinant; tags: N-terminal GST; dsDNA, one strand shown. The essentials: as §1
Chain of ETV1 (P50549 whole entry): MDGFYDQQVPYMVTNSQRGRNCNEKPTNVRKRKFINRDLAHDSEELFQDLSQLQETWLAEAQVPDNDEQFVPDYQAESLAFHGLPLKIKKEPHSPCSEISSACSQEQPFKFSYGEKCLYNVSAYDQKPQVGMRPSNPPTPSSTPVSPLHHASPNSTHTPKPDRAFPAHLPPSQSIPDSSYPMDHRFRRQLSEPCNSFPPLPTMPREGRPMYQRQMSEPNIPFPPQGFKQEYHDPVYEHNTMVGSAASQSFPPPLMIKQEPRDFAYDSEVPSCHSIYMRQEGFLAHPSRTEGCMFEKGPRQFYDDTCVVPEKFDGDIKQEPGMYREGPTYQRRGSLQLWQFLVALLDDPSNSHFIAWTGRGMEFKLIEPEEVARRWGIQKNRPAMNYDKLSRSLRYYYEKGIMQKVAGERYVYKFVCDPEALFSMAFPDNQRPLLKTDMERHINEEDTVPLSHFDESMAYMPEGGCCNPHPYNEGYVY

Chain of HSF1 (Q00613 whole entry): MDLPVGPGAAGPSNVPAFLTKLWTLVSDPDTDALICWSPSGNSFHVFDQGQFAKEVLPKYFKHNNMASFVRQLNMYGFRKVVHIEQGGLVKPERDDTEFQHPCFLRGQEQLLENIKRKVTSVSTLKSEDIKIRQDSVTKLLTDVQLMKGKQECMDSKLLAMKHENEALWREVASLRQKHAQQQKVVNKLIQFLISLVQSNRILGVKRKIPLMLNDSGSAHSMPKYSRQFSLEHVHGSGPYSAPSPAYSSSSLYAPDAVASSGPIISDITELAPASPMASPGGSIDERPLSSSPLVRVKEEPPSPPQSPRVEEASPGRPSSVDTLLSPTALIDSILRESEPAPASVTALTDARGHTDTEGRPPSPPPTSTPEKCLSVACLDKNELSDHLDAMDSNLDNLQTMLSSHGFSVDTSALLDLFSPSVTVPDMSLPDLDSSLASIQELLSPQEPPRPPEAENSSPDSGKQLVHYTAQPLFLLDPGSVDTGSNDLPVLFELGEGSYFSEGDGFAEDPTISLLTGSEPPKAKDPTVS
Chain of ELF1 (P32519 whole entry): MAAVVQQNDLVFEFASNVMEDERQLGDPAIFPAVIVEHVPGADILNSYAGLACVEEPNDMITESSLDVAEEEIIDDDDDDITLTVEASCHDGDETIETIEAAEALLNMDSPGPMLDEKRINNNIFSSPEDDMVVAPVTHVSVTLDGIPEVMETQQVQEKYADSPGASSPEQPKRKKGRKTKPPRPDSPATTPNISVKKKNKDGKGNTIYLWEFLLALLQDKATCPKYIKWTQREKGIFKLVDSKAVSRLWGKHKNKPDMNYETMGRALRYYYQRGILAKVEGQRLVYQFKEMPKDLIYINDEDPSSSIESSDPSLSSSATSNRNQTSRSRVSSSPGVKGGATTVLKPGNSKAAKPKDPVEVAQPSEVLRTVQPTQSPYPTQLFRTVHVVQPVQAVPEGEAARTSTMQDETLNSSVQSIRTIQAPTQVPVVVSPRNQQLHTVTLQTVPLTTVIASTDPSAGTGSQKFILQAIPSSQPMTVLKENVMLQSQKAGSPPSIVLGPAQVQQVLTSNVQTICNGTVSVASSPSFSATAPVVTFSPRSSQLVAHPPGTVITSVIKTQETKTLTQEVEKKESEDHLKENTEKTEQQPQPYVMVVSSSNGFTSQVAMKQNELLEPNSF
Chain of SPIB (Q01892 whole entry): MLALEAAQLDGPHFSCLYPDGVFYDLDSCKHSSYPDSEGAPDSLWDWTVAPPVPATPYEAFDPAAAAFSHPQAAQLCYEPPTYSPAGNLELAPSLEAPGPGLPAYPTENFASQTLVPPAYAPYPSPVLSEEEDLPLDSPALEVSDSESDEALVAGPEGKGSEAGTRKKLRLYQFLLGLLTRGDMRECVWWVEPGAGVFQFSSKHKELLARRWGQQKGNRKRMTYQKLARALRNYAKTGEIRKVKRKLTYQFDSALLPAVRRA
Chain of ELF4 (Q99607 whole entry): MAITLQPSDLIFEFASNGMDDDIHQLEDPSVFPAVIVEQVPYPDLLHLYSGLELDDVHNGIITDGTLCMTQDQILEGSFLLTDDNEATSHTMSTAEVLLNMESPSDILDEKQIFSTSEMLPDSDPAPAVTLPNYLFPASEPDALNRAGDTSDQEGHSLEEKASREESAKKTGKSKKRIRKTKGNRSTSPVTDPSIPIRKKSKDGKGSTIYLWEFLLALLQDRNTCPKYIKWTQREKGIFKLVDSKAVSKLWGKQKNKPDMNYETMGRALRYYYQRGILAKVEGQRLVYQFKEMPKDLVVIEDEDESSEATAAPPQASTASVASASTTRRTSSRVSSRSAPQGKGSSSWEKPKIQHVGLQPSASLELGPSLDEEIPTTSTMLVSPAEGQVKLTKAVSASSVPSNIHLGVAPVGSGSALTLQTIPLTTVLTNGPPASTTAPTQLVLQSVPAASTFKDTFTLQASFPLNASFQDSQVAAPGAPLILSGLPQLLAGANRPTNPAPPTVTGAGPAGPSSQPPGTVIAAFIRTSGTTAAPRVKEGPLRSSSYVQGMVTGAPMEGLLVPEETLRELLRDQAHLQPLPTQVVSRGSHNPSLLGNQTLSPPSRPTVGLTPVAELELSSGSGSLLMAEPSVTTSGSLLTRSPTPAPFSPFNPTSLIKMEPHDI
Chain of ETV5 (P41161 whole entry): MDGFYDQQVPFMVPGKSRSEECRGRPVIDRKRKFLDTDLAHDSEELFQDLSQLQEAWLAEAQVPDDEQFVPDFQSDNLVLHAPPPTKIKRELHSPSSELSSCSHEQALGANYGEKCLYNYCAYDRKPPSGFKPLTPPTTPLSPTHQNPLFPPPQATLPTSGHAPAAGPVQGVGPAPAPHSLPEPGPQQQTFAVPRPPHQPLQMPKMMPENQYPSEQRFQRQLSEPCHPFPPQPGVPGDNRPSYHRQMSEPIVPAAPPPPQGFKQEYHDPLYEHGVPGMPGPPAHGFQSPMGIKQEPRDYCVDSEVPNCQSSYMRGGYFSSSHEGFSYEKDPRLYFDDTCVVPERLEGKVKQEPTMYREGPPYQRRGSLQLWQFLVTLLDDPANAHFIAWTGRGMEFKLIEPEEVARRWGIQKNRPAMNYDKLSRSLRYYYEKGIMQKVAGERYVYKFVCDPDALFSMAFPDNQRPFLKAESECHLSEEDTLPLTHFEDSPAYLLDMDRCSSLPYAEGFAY

Turning to ACACGA, the binding signal is 1.08 fold enrichment (6-mer frequency, TF over GST control) with FLI1; 1.1 fold enrichment (6-mer frequency, TF over GST control) with ELK1; 1.11 fold enrichment (6-mer frequency, TF over GST control) with GABPA; 1.02 fold enrichment (6-mer frequency, TF over GST control) with ERG; 1.1 fold enrichment (6-mer frequency, TF over GST control) with ELF1; 1.07 fold enrichment (6-mer frequency, TF over GST control) with SPI1. The binding signal with SPIB was 1.04 fold enrichment (6-mer frequency, TF over GST control); with ELK3 it was 1.1 fold enrichment (6-mer frequency, TF over GST control); with FEV, 1.1 fold enrichment (6-mer frequency, TF over GST control); in the test with ETV5, 1.15 fold enrichment (6-mer frequency, TF over GST control); with HSF1 it was 1.02 fold enrichment (6-mer frequency, TF over GST control); with SPIC it was 1.11 fold enrichment (6-mer frequency, TF over GST control). Moreover, the binding signal with ELF4 is 1.2 fold enrichment (6-mer frequency, TF over GST control); in the test with ELK4 it was 1.16 fold enrichment (6-mer frequency, TF over GST control); in the test with ETV2, 1.08 fold enrichment (6-mer frequency, TF over GST control); in the test with ELF3 it was 1.01 fold enrichment (6-mer frequency, TF over GST control); with ETV1, 1.1 fold enrichment (6-mer frequency, TF over GST control).

The values are drawn from paper PMC7862700, “An all-to-all approach to the identification of sequence-specific readers for epigenetic DNA modifications on cytosine”.
